TNFa cytotox – toxic to HUVEC cells under TNF alpha stimulation; HUVEC TNFalpha-stimulated, Hoechst cell count, imaging; cell count reduction, % at 2 µM; hit rate 0.17% among 93,000; AID 848;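 active = cell count reduction exceeding the screen mean by over 5 SD, scaled to untreated wells per plate, cut at about 78% in these data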;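 also: cells counted after 24 h of TNF alpha exposure following the 1 h pretreatment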
VCAM1 TNFa inh – reduces TNF alpha induced VCAM1 expression in HUVEC. HUVEC TNFa-induced VCAM-1 immunofluorescence, high-content imaging. inhibition, % at 2 µM. hit rate 0.48% among 95,000. AID 802;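 active = inhibition above the batch mean plus 3 SD, with images confirmed as a hit by eye, cut at about 37% in these data; inconclusive = inhibition above that limit but hit not confirmed in images; inactive = inhibition not above that limit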;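 also: 0% = TNF-stimulated DMSO wells and 100% = unstimulated control wells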
F-actin modifier – alters cytoskeleton assembly in HUVEC cells; HUVEC TNFa F-actin phalloidin imaging, high content; inhibition, % at 2 µM; hit rate 0.18% among 91,000; AID 836;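 active = inhibition above the batch mean plus 3 SD and confirmed as a hit by visual image inspection, cut at about 30% in these data, passing the limit was not always enough; inconclusive = above the inhibition threshold but rejected on visual inspection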
E-sel TNF inh – blocks E-selectin expression induced by TNF alpha; hit rate 0.71% among 120,000; inhibition, % at 2 µM; HUVEC TNFa-induced E-selectin immunofluorescence, high content;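 active = inhibition above the batch mean plus 3 SD, and confirmed as a hit on visual image review, cut at about 43% in these data; inconclusive = passes the inhibition cutoff but fails visual image review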;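 also: 0% = TNF-stimulated DMSO wells and 100% = unstimulated control wells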
Numbers without * were called inactive. A selection: hits, their analogues and other compounds. The true share with any hit is near 1%.

CCC(C)NC(=O)CSc1ncccc1C(=O)O (stereo not given) was read as TNFa cytotox -9, VCAM1 TNFa inh 13 and F-actin modifier -3.
For COc1ccc(N2CCN(c3ncnc4c3cnn4-c3ccc(C)cc3C)CC2)cc1 the results were TNFa cytotox -20, VCAM1 TNFa inh 7, F-actin modifier -15 and E-sel TNF inh 12.
O=C1C2C3CC(C(Br)C3Br)C2C(=O)N1c1ccccn1 (stereo not given) was read as TNFa cytotox -9, VCAM1 TNFa inh 8, F-actin modifier -3 and E-sel TNF inh -9.
Screening Cn1c(=O)c2c(-c3ccncc3)c3c(nc2n(C)c1=O)-c1ccccc1C3=O returned TNFa cytotox 25, VCAM1 TNFa inh -23, F-actin modifier 4 and E-sel TNF inh 3.
COc1ccc(Nc2nc(N3CCCC3)nc3ccccc23)c(OC)c1 was read as TNFa cytotox 6, VCAM1 TNFa inh 94*, F-actin modifier 6 and E-sel TNF inh -16.
For CCCCc1n[nH]c(=S)n1Cc1ccc(Cl)cc1 the results were E-sel TNF inh -16.
For CCCCn1cnc2c1c(=O)[nH]c(=O)n2CCCC the results were TNFa cytotox -52, VCAM1 TNFa inh 0, F-actin modifier 35* and E-sel TNF inh -5.
Screening CN(Cc1ccon1)Cc1cn(C)nc1-c1cccc(Cl)c1 returned E-sel TNF inh -5.
For Cc1cnc(C(=O)Oc2c(C)ccc(C)c2C)cn1 the results were E-sel TNF inh -6.
`Cc1cc(C)nc(N/N=C/c2cc3c(cc2[N+](=O)[O-])OCO3)n1` gave E-sel TNF inh 2.
Cc1ccc(C)c(N(CC(=O)NC2CCCC2)C(=O)c2cc3cc4cc(C)ccc4nc3s2)c1 was read as TNFa cytotox 84*, VCAM1 TNFa inh 48 and F-actin modifier 1.
O=C(c1ccc(Cl)cc1)N1CCCOC1 was read as TNFa cytotox 75, VCAM1 TNFa inh 100* and E-sel TNF inh -15.
Screening O=C(c1ccccc1F)N1CCN(c2ccccc2F)CC1 returned E-sel TNF inh 91*.
For CC1Oc2ccccc2C=C1/C=C1/SC(N2CCOCC2)=NC1=O (stereo not given) the results were TNFa cytotox 13, VCAM1 TNFa inh 52*, F-actin modifier -9 and E-sel TNF inh 0.
`CCc1nnc(NC(=O)CSc2nnc(COc3ccccc3)n2-c2ccc(C)cc2)s1` gave TNFa cytotox -10, VCAM1 TNFa inh 16 and F-actin modifier 90*.
For Cn1c(CCNC(=O)c2ccc(Cl)c(Cl)c2)nnc1SCc1ccc(Cl)c(Cl)c1 the results were TNFa cytotox 4, VCAM1 TNFa inh 3, F-actin modifier -17 and E-sel TNF inh 100*.
For CC(C)Cn1c(/C=C/c2ccco2)nc2ccccc21 the results were E-sel TNF inh -25.
For CCOC(=O)c1sc(NC(=O)CSc2nc3c(cc2C#N)CCC3)c(C#N)c1C the results were TNFa cytotox -61, VCAM1 TNFa inh 86*, F-actin modifier 18 and E-sel TNF inh 10.
`CC(C)CC(c1nnnn1C(C)C)N1CCN(c2ccccc2)CC1` (stereo not given) gave TNFa cytotox 24, VCAM1 TNFa inh -10, F-actin modifier -16 and E-sel TNF inh 13.
`CCOc1ccc(-c2cc(C(=O)OC)[nH]n2)cc1` gave E-sel TNF inh 12.
Screening CCOc1ccc2ccccc2c1/C=N/n1cncn1 returned TNFa cytotox -29, VCAM1 TNFa inh 88*, F-actin modifier -16 and E-sel TNF inh 7.
CCc1ccc(NC(=O)C2CC=CCC2C(=O)O)cc1 (stereo not given) was read as TNFa cytotox 35, VCAM1 TNFa inh 16, F-actin modifier 10 and E-sel TNF inh 20.
For CN1CCN(C(c2ccc(F)cc2)c2nnnn2Cc2cccs2)CC1 (stereo not given) the results were E-sel TNF inh 57*.
`CCOC(=O)c1c(NC(=O)CCN2C(=O)c3cccc([N+](=O)[O-])c3C2=O)sc(C(=O)OC(C)C)c1C` gave E-sel TNF inh 17.
For CNC(=S)N=Nc1c(O)[nH]c2ccc(C(C)C)cc12 the results were E-sel TNF inh 68*.
CCOC(=O)c1c(NC(=O)COC)sc2c1CCCC2 was read as TNFa cytotox -12, VCAM1 TNFa inh 20, F-actin modifier -2 and E-sel TNF inh 53*.
Screening N#C/C(=C/c1cn(CC(=O)O)c2ccccc12)C(=O)NCc1ccccc1 returned E-sel TNF inh -7.
For CN(CC(=O)Nc1ccc(Cl)cc1)c1ccc(S(=O)(=O)N2CCCCC2)cc1[N+](=O)[O-] the results were E-sel TNF inh 62*.
`CCC(C(=O)N1CCc2cc(OC)c(OC)cc2C1)c1ccccc1` (stereo not given) gave TNFa cytotox -18, VCAM1 TNFa inh 12, F-actin modifier 30 and E-sel TNF inh 100*.
Screening C#CC(=O)N(c1cccc(OC)c1)C(C(=O)NC1CCCC1)c1cccs1 (stereo not given) returned TNFa cytotox 22, VCAM1 TNFa inh inconclusive, F-actin modifier -26 and E-sel TNF inh 99*.
Screening N=C1C(c2nc3ccccc3s2)=C(O)CN1Cc1ccco1 returned TNFa cytotox -5, VCAM1 TNFa inh 96* and F-actin modifier -8.
`CCOC(=O)c1c(C)[nH]c(C(=O)OCCOc2ccccc2C)c1C` gave E-sel TNF inh 67*.
CCN(CC)S(=O)(=O)c1ccc(OC)c(NC(=O)Cn2cnc3c2c(=O)n(C)c(=O)n3C)c1 was read as E-sel TNF inh -3.
`CCOC(=O)c1c(C)c(C(=O)NC(C)COC)c(C)n1C` (stereo not given) gave E-sel TNF inh -24.
`CCOC(=O)c1[nH]c(C)c(C(=O)c2cc(F)ccc2F)c1C` gave TNFa cytotox 31, VCAM1 TNFa inh 83*, F-actin modifier -15 and E-sel TNF inh -9.
Screening COc1ccc2c(c1OC)C(=O)N1N=C(c3ccc(Cl)cc3)CC21 (stereo not given) returned E-sel TNF inh -39.
COc1cc(-n2cnnn2)ccc1S(=O)(=O)N1CCOCC1 was read as TNFa cytotox -22, VCAM1 TNFa inh -24 and F-actin modifier 6.
CC(C)Cc1nn2c(N)c(/C=C3\C=Nc4ccccc43)c(=O)nc2s1 was read as E-sel TNF inh -16.
`COc1ccc(-n2nnnc2-c2cnc(N3CCCC3)nc2C(F)(F)F)cc1` gave TNFa cytotox -8, VCAM1 TNFa inh -1, F-actin modifier 6 and E-sel TNF inh 100*.
N#CC(C#N)=C1C=CC=CN1/C(=C\c1ccccc1Cl)C(=O)c1ccccc1 was read as E-sel TNF inh 69*.
N=c1c2c(-c3ccccc3)c(-c3ccccc3)n(Cc3ccccc3)c2ncn1CCCn1ccnc1 was read as TNFa cytotox 14, VCAM1 TNFa inh 73*, F-actin modifier -52 and E-sel TNF inh -20.
